Bioassay records deposited in PubChem BioAssay by National Center for Advancing Translational Sciences (NCATS).
In the library only some 18% were active in any assay of this set; here they are far more common.
Gal4-VP16 FLuc = counter-screen for ROR gamma inhibitors: Gal4-VP16 reporter | Potency, µM (doses to about 53.6 µM), actives largely listed as inhibitors | Drosophila S2 Gal4-VP16 UAS-luciferase, luminescence, 20 h | hit rate 3.5% among 310,000;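 also: Gal4-VP16 expression switched on by copper sulfate through the metallothionein promoter; nearly all actives have a fitted effect of over 50% in size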
LDHA block = LDHA (human) enzyme inhibition; P00338; purified LDHA, NADH/diaphorase-resazurin fluorescence; stronger effect = lower value; activity change, % (values are at about 110 or 230 µM); hit rate 0.15% among 480,000; in the data active = activity change below about -30%; inconclusive = mostly about -25% to -30%
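Remaining NADH was detected by diaphorase (0.133 mg/mL) converting 37 µM resazurin to fluorescent resorufin, read at 0 and 20 minutes. The preceding 5-minute room-temperature reaction used 2 nM LDHA, 0.2 mM sodium pyruvate and 0.06 mM NADH at pH 7.4.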
IL1B secr inh = inhibitors of inflammasome signaling (IL-1 beta secretion); hit rate 4.7% among 360,000; THP-1 LPS/ATP IL-1B secretion, AlphaLISA, 16 h; stronger effect = lower value; activity change, % at 57.5 µM; AID 743279; in the data active = activity change below about -50%; inconclusive = mostly about -30% to -49%
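THP-1 cells pretreated 1 hr with compounds (up to 57.5 uM final), then stimulated with LPS (250 ng/mL final) plus ATP (1.25 mM final); secreted IL-1B measured by AlphaLISA after 16 hr, decreased signal indicating inhibition.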
DT40 TDP1 no CPT = qHTS for Inhibitors of human tyrosyl-DNA phosphodiesterase 1 (TDP1): qHTS in cells in absence of CPT; DT40 Tdp1-/- hTDP1 cells, no CPT, ATP luminescence, 48 h; Potency, µM (highest dose often 46.2 µM), actives largely listed as inhibitors; hit rate 15% among 420,000; also: nearly all actives have a fitted effect of over 55% in size
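Compound effects on proliferation are scored in DT40 Tdp1-/-;hTDP1 cells in the absence of CPT. ATP levels (CellTiter-Glo luminescence) are recorded after a ≥48 hr, 37 °C incubation.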
RORg inh = ROR gamma (mouse) transcription inhibition; P51450; Drosophila S2 Gal4-RORgamma UAS-luciferase reporter, 20 h; Potency, µM (top dose mostly 53.6 µM), actives largely listed as inhibitors; hit rate 5.4% among 310,000; also: nearly all actives have a fitted effect of over 60% in size
Target sequence (P51450 whole entry, looked up, the tested form may be a part): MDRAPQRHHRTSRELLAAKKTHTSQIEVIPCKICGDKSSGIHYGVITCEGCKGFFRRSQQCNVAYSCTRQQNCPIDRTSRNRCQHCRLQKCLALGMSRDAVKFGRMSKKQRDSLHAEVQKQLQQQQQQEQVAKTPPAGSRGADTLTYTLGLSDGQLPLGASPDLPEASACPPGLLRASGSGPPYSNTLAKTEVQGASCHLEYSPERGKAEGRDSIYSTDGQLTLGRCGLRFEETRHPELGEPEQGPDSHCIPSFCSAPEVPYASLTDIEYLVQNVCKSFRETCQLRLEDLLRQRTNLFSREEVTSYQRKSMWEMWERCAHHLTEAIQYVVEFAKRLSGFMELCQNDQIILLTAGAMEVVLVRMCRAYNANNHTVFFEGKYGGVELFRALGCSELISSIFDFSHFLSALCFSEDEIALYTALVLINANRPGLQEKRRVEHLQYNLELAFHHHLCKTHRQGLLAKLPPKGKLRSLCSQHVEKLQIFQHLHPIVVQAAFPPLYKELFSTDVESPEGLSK
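ROR gamma transcriptional activity was tracked as Gal4-UAS luciferase output in stably transfected Drosophila Schneider cells, with compound added 1 hr before 700 uM copper sulfate induction and a 20 hr ambient-temperature incubation.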
DT40 TDP1 CPT = growth inhibition of DT40 Tdp1-/-;hTDP1 cells with camptothecin (screen for TDP1 inhibitors); chicken DT40 Tdp1-/-;hTDP1 cells + 20 nM CPT, ATP luminescence, 48 h; Potency, µM (doses to about 46.2 µM), actives largely listed as inhibitors; hit rate 12% among 420,000; also: nearly all actives have a fitted effect of over 55% in size
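Chicken DT40 Tdp1-/- cells stably complemented with human TDP1 were seeded at 400 cells/well in medium containing 20 nM camptothecin, exposed to pin-transferred compounds, and grown at 37 °C for at least 48 hr. Viability was read as ATP luminescence.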
Each line names hits and unclear results; the compound was inactive in the other large screens. Unless noted, calls follow the shape of the dose curve; as a rule, active = well fitted curve in the direction sought with a large enough effect; inconclusive = small, poorly fitted or top-dose-only effect, or another doubt; inactive = no such curve, though single readings can be large; an effect the other way counts as inactive or inconclusive.

COc1ccc(C(C)=O)cc1COC(=O)Cc1ccc(Br)cc1	none (no result: Gal4-VP16 FLuc, IL1B secr inh, DT40 TDP1 no CPT, RORg inh, DT40 TDP1 CPT)
CCc1ccc(Nc2nc(CSc3ccc(Cl)cc3)nc3sc4c(c23)CCC4)cc1	none (no result: Gal4-VP16 FLuc, IL1B secr inh, DT40 TDP1 no CPT, RORg inh, DT40 TDP1 CPT)
O=C(c1ccco1)N1CCN(c2ncnc3sc4c(c23)CCC4)CC1	DT40 TDP1 no CPT 20µM, DT40 TDP1 CPT inconclusive
COc1ccc(O)c(C(=O)OC(C)C(=O)C23CC4CC(CC(C4)C2)C3)c1 (configuration not stated)	none (no result: Gal4-VP16 FLuc, IL1B secr inh, DT40 TDP1 no CPT, RORg inh, DT40 TDP1 CPT)
Fc1ccc(CCNc2ncnc3[nH]ncc23)cc1	DT40 TDP1 no CPT 16µM, DT40 TDP1 CPT inconclusive (no result: Gal4-VP16 FLuc, RORg inh)
CCCCn1c(-c2cccnc2)n[nH]c1=S	RORg inh inconclusive
CC1CN(c2nc3ccccc3nc2SCC(=O)Nc2cccc(C(F)(F)F)c2)CC(C)O1 (configuration not stated)	DT40 TDP1 no CPT 25.9µM, DT40 TDP1 CPT 14.6µM (no result: Gal4-VP16 FLuc, RORg inh)
CCN(CC)CCCOc1ccccc1-c1ccccc1	none (no result: Gal4-VP16 FLuc, IL1B secr inh, DT40 TDP1 no CPT, RORg inh, DT40 TDP1 CPT)
O=[N+]([O-])c1ccccc1N=Nc1ccc(O)cc1O	DT40 TDP1 no CPT 25.9µM, DT40 TDP1 CPT inconclusive (no result: Gal4-VP16 FLuc, RORg inh)
COc1ccc(CCNc2ncnc3sc(C)cc23)cc1OC	Gal4-VP16 FLuc 0.4µM, DT40 TDP1 no CPT 0.26µM, RORg inh inconclusive, DT40 TDP1 CPT 0.58µM
CCOc1ccc(C(=O)Nc2ccc(-c3nc4ccccc4[nH]3)cc2)cc1[N+](=O)[O-]	Gal4-VP16 FLuc inconclusive, DT40 TDP1 no CPT 18.4µM, DT40 TDP1 CPT 20.6µM
O=C(N/N=C/C1CC2CCC1C2)c1ccccc1[N+](=O)[O-] (configuration not stated)	none (no result: Gal4-VP16 FLuc, IL1B secr inh, DT40 TDP1 no CPT, RORg inh, DT40 TDP1 CPT)
c1ccc(-c2ccc(C3=Nn4c(Cn5nnc6ccccc65)nnc4SC3)cc2)cc1	IL1B secr inh -57.2, DT40 TDP1 no CPT inconclusive, RORg inh inconclusive, DT40 TDP1 CPT 23.1µM
O=C(CN1CCN(Cc2ccc(Cl)cc2)C1=O)NCCCN1CCOCC1	none
COc1ccc2sc(-c3ccc(S(C)(=O)=O)cc3)c(C#CCO)c2c1	IL1B secr inh -54.8, DT40 TDP1 no CPT 20.6µM, DT40 TDP1 CPT 14.6µM (no result: Gal4-VP16 FLuc, RORg inh)
CCOC(=O)CCc1ccc(NC(=O)/C=C/c2ccc([N+](=O)[O-])o2)cc1	IL1B secr inh -80.5, DT40 TDP1 no CPT 3.26µM, DT40 TDP1 CPT 1.84µM (no result: Gal4-VP16 FLuc, RORg inh)
Cc1ccc(SCc2cn3cccnc3n2)cc1	DT40 TDP1 no CPT inconclusive
CCOC(=O)COc1ccc(S(=O)(=O)N2CCN(C(=O)OCC)CC2)cc1	none
CC(NC(=O)c1cc(COc2ccc3ncccc3c2)on1)c1ccc(F)cc1 (configuration not stated)	Gal4-VP16 FLuc 7.08µM, DT40 TDP1 no CPT 3.66µM, RORg inh inconclusive, DT40 TDP1 CPT 6.51µM
Cc1ccc(NC(=O)COc2ncnc3ccccc23)cc1S(=O)(=O)N1CCOCC1	DT40 TDP1 no CPT inconclusive
CC(C)(C)c1ccc2cc(C(=O)NC3CC3)[nH]c2c1	none (no result: Gal4-VP16 FLuc, IL1B secr inh, DT40 TDP1 no CPT, RORg inh, DT40 TDP1 CPT)
CC(C)(C)c1cc(C(c2cccnc2)N2CCN(CCO)CC2)cc(C(C)(C)C)c1O (configuration not stated)	Gal4-VP16 FLuc 18µM, IL1B secr inh -102, DT40 TDP1 no CPT 2.3µM, RORg inh 13µM, DT40 TDP1 CPT 1.5µM
COc1cc(-c2nnc(SCc3cc(=O)oc4cc(C)ccc34)o2)cc(OC)c1OC	DT40 TDP1 no CPT 29.1µM, DT40 TDP1 CPT inconclusive
Cc1ccc(C(=O)Nc2nnc(NC(=S)Nc3ccccc3)s2)cc1	Gal4-VP16 FLuc 1.1µM, DT40 TDP1 no CPT 21µM, RORg inh 0.28µM, DT40 TDP1 CPT inconclusive
CCOC(=O)c1ccc(NC(=O)c2cccc3c2C(=O)N(CC2CCCO2)C3)cc1 (configuration not stated)	DT40 TDP1 no CPT inconclusive, DT40 TDP1 CPT inconclusive
Cc1ccccc1NC(=O)CSC1=NS(=O)(=O)c2ccccc2N1Cc1ccccc1	none (no result: Gal4-VP16 FLuc, IL1B secr inh, DT40 TDP1 no CPT, RORg inh, DT40 TDP1 CPT)
O=C1[C@H](c2ccccc2)[C@@H](c2ccccc2)N1c1ccncc1	DT40 TDP1 no CPT inconclusive, DT40 TDP1 CPT 15µM (no result: Gal4-VP16 FLuc, RORg inh)
COc1cccc(C(=O)C(Cl)C(=O)c2cccc(OC)c2)c1	none (no result: Gal4-VP16 FLuc, IL1B secr inh, DT40 TDP1 no CPT, RORg inh, DT40 TDP1 CPT)
O=C1C=C(c2ccccc2)C[C@H](c2cccs2)[C@H]1n1nnc([N+](=O)[O-])n1	Gal4-VP16 FLuc inconclusive, IL1B secr inh -73.0, DT40 TDP1 no CPT 5.8µM, RORg inh inconclusive, DT40 TDP1 CPT 6.51µM
NC(=O)c1c(NC(=O)c2ccncc2)sc2c1CCCC2	DT40 TDP1 no CPT 16.4µM, DT40 TDP1 CPT inconclusive
CC(SC(=S)N(C)C)C(=O)NC(C)c1ccc(F)cc1 (configuration not stated)	none (no result: Gal4-VP16 FLuc, IL1B secr inh, DT40 TDP1 no CPT, RORg inh, DT40 TDP1 CPT)
COc1cc(O)c(C(CC(=O)N2CCC(c3ccccc3)CC2)c2ccc3c(c2)OCO3)c(OC)c1 (configuration not stated)	none (no result: Gal4-VP16 FLuc, IL1B secr inh, DT40 TDP1 no CPT, RORg inh, DT40 TDP1 CPT)
